TCR act: activates T cell receptor signaling; Potency, µM (top dose mostly 9.22 µM), for the others: top-dose activation of IL-2 secretion, hits mostly activators; 330,000 tested, under 10 active; AID 504894; primary human leukocytes, anti-CD3, IL-2 HTRF, 48 h; note: % of control where 0% means no effect
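Primary human leukocytes incubated 48 hr with anti-CD3 beads plus compound, without co-stimulation. Secreted IL-2 measured by HTRF (europium cryptate/d2 anti-IL-2 pair, 320 nm excitation, 665 nm emission).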
ClpP mod: qHTS Assay for Activators of ClpP; Potency, µM (highest dose often 57.5 µM), inactives show at the top dose activity change, negative = active; ATP-dependent Clp protease proteolytic subunit (Bacillus subtilis (strain 168)), P80244; purified B. subtilis ClpP, FRET peptide cleavage, 20 min; 1.9% of 340,000 active; active = well fitted falling curve with a large enough effect; inconclusive = small, poorly fitted or top-dose-only effect; inactive = no such curve, though single readings can be large or run the other way; note: potency is the fitted concentration of half-maximal effect; the source files actives as falling curves though it sought activators and does not explain the sign; nearly all actives have a fitted effect of over 65% in size
Target sequence (P80244 whole entry, looked up): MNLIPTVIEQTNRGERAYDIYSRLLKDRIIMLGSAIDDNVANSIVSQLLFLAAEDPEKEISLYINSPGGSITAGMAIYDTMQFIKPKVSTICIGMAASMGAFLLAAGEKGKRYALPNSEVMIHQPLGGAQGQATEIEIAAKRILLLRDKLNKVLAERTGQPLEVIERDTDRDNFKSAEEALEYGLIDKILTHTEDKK
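Buffer: 100 mM Tris/HCl pH8, 100 mM KCl, 0.05% low protease BSA, 2.5% glycerol, 0.01% Tween-20. ClpP 10 microg/mL final; 20 min RT; delta FRET normalized to ADEP and DMSO controls.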
uPA surface inh: blocks generation of uPA at the cell surface; cell surface uPA generation assay, qHTS; 0.31% of 330,000 active; AID 540303; Potency, µM (titrated, usually from 38.3 µM), inactives show top-dose activity change, negative = inhibition, most hits filed as inhibitors; active = well fitted inhibition curve with a large enough effect; inconclusive = small, poorly fitted or top-dose-only effect; inactive = no such curve, though single readings can be large or run the other way; tested in mouse RAW 264.7 cells; note: potency is the fitted concentration of half-maximal effect; % is set by controls: 0 for no effect and ±100 for the full control effect; nearly all actives have a fitted effect of over 55% in size
Sfp inh: Sfp phosphopantetheinyl transferase inhibition | 3.5% of 310,000 active | AID 1490 | Potency, µM, for inactives: largest response in the series, negative = inhibition, actives largely listed as inhibitors | Biochemical Sfp PPTase activity, qHTS;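 note: the enzyme is Sfp with the accession as filed and its product quenches rhodamine fluorescence; potency is the fitted concentration of half-maximal effect; 0% = enzyme reaction without inhibitor and -100% = no enzyme wells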
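Step 1, compound plus 15 nM Sfp-PPTase, 15 min, room temperature. Step 2, add rhodamine-CoA (5 uM) and BHQ-2-YbbR (12.5 uM). Step 3, read 525/598 nm fluorescence at 0 and 30 min.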
* hit, by the source's call; u = inconclusive; x = no result shown; [ ] = dose if it differs, or a comment. Hits are enriched below; roughly 4.2% of the tested compounds scored in any of these assays. Unless noted, calls come from the whole dose curve; as a rule, active = well fitted curve in the direction sought with a large enough effect; inconclusive = small, poorly fitted or top-dose-only effect, or another doubt; inactive = no such curve, though single readings can be large; an effect the other way counts as inactive or inconclusive.

SMILES | TCR act | ClpP mod | uPA surface inh | Sfp inh
CCOC(=O)CSc1nc(C2CC2)nc2ccccc12 | -2% | -3% | 1% | 89µM*
COc1ccccc1C1NC(c2ccc3c(c2)OCO3)=CC(c2ccccc2O)N1 (centres undefined) | x | -13% | x | x
CCOC(=O)c1c(NC(=O)c2cccs2)sc(CC)c1-c1cccs1 | x | 32µM* | -5% | -8%
CCCCN=C1NN=C(c2ccc(C)c(C)c2)CS1 | 6% | x | -8% | -25%
CC(=O)Nc1ccc(-c2csc(Nc3ncccn3)n2)cc1 | -1% | 0% | 1% | 15%
Cc1cc(C)n2cc(COc3ccc4ccccc4c3)nc2n1 | 1%[46.1 µM] | x | 1% | 13%
CCOC(=O)c1sc2nc(CC(=O)OC)nc(NCc3ccc(Cl)cc3)c2c1C | x | 14µM* | x | u
N=c1c(C(=O)NCc2ccc(F)cc2)cc2c(=O)n3ccccc3nc2n1CC1CCCO1 (centres undefined) | 6% | -8% | -4% | 7%
CC1(C(=O)Nc2ccc3c(c2)OCCO3)CN(S(C)(=O)=O)CC(=O)N1CCc1ccc(O)cc1 (centres undefined) | x | -2% | x | x
Clc1ccc(Cc2nn3c(Cn4nnc5ccccc54)nnc3s2)cc1 | 4% | -1% | x | 28µM*
O=[N+]([O-])c1cc([N+](=O)[O-])c2nonc2c1Nc1ccccc1O | 0% | 0% | 5.6µM* | u
C/C=C/c1cccc(-c2nc(C(=O)N3CCCCC3)cc3c2[C@@H](CCO)N(C(=O)NC(C)C)C3)c1 | x | -1% | x | x
Nc1scc2c(C(=O)O)nn(-c3ccccc3)c(=O)c12 | 3% | x | 2% | x
Cc1ccc(N2C(N)=NC(N)=NC23CCCC3)c(C)c1 | -3% | 28µM* | 1% | 9%
COc1ccc(NC(=O)c2cc(C3CCCCN3C(=O)CCCc3ccccc3)on2)c(C)c1 (centres undefined) | x | -1% | x | x
CC(C)(C)C1=Nn2c(nnc2-c2n[nH]c3c2CCC3)SC1 | 2% | -6% | -3% | 25µM*
Cc1cccc(OC(C)C(=O)Nc2ncn[nH]2)c1 (centres undefined) | x | 3% | x | x
NC(=S)N/N=C/c1coc2ccc(Br)cc2c1=O | 4% | x | 5% | 3%
COc1ccc(CNC(=O)c2cnc3sc(N4CCCC4)nn3c2=O)cc1OC | x | 16µM* | x | x
Clc1nssc1=Nc1ccccc1 | -4% | -3% | 2% | 20µM*
CCc1ccc(NC(=O)Cc2c(C(=O)O)c(C)cn2C)cc1 | x | 1% | x | x
Cc1nc2ccccc2n1CCc1nc2c3ccccc3nc(=S)n2[nH]1 | 14% | 4% | -3% | 50µM*
Clc1ccc(OCc2nn3c(-c4ccco4)nnc3s2)c(Cl)c1 | 0% | 1% | 6% | 18µM*
Cc1ccc(OCC(=O)Nc2ccc(-c3nc4ncccc4o3)cc2)c(C)c1 | 2% | 25µM* | 4% | u
CSCCOC(=O)C1=C(C)Nc2ccc(C)cc2S1 | 2% | 1% | -1% | 50µM*
SMILES | TCR act | ClpP mod | uPA surface inh | Sfp inh
CCOc1ccc(CC(=O)OCN2C(=O)c3ccccc3C2=O)cc1 | 5% | 1% | -2% | 89µM*
COc1ccc(C2C(C(C)=O)=C(C)N=c3s/c(=C\c4ccco4)c(=O)n32)c(OC)c1 (centres undefined) | 1% | -4% | 2% | 50µM*
CC1CN(C2CCN(S(=O)(=O)c3ccc4ccccc4c3)CC2)CC(C)O1 (centres undefined) | -1% | -3% | 2% | 32µM*
Cc1ccnc(NC(=O)c2ccccc2NC(=O)c2ccc(Cl)cc2Cl)c1 | x | -2% | 2.8µM* | -26%
COc1cc(OC)c(NC(=O)Cn2cnc3c(nc4n3CCCCC4)c2=O)cc1Cl | x | 1% | x | x
Cc1nn2c(C(F)(F)F)cc(-c3ccc(OC(C)C)cc3)nc2c1C#N | x | 5µM* | x | x
COc1ccc(C)cc1NC(=O)C1CCN(S(=O)(=O)c2ccc3[nH]c(=O)oc3c2)CC1 | x | 1% | x | x
Cn1cnc2c1c(=O)n(Cc1cccc(F)c1)c(=O)n2C | 1% | 0% | -4% | 1%
COc1ccccc1OCC(=O)N/N=C/C=C/c1ccc([N+](=O)[O-])o1 | 3%[46.1 µM] | 2% | -10% | 0%
O=C(NC(NC(=S)Nc1ccccc1)C(Cl)(Cl)Cl)c1cccc(Cl)c1 (centres undefined) | -2% | -3% | u | 19%
Oc1ccc(N2CCN(Cc3nc4ccccc4[nH]3)CC2)cc1 | 10% | x | -10% | 56µM*
COc1cc(-c2nc3ccccc3s2)ccc1O | -5% | 8.9µM* | u | -10%
COc1ccc(OC)c(C2Nc3c(Cl)ccc(C(=O)O)c3C3C=CCC32)c1 (centres undefined) | -12% | x | -5% | 22µM*
Cc1oc(-c2ccc3c(c2)OCCO3)cc1C(=O)NC(Cc1ccccc1)C(=O)O (centres undefined) | 3% | x | -2% | 22µM*
COCCCC1CCN(C(=O)c2cc(COc3ccc(C)nc3)on2)CC1 | 0% | 28µM* | u | 9%
c1csc(-c2nc3ccccc3[nH]2)c1 | 0%[46.1 µM] | 20% | 3% | -4%
Cc1cc(=O)n2nc(N3CCCC(C(=O)NCCCN4C(C)CCCC4C)C3)sc2n1 (centres undefined) | x | 1% | x | x
COc1ccccc1CNC(=O)CCCN1C(=O)CSc2c1c(C)nn2-c1ccccc1 | x | 0% | x | x
OC(COc1ccc(-c2ccccc2)cc1)CN1CCCCC1 (centres undefined) | x | 1% | x | x
Cc1ccc2ccccc2[n+]1CCCS(=O)(=O)[O-] | 0% | u | -6% | 24%
CCOC(=O)c1c(C)n(CCOc2ccccc2)c2ccc(O)cc12 | 7% | 0% | -9% | 71µM*
CCOC(=O)c1ccc(N/C=C/C(=O)C(C)(C)C)cc1 | -8% | x | 1% | -2%
COc1ccc(F)cc1S(=O)(=O)NCC(c1ccco1)S(=O)(=O)c1cccs1 (centres undefined) | x | -2% | x | x
CCC(C)Sc1cc(-c2nc3ccc(C)cn3c2NCc2ccccc2)ccc1OC (centres undefined) | 4% | u | 4.5µM* | x
CCOC(=O)N1CCC(N2CCN(S(=O)(=O)c3ccc(Cl)cc3)CC2)CC1 | -4% | 1% | x | 50µM*
CN(C)c1nc(=NCc2ccco2)ss1 | -1% | 1% | 0% | 0.5µM*
COc1cccc(-c2noc(CCCC(=O)NCc3ccco3)n2)c1 | x | -1% | x | x
O=C(COC(=O)c1ccccc1-n1cnnn1)c1ccccc1 | -1% | x | 3% | x
COC(=O)c1ccc(CSc2ncnc3c2sc2nc(N4CCOCC4)c4c(c23)CCCC4)o1 | 0% | u | 5% | x
